Compound activity: PubChem BioAssay, National Center for Advancing Translational Sciences (NCATS)
HT1080 IDH1KD tx: kills HT-1080 cells with IDH1 knockdown; AID 686971; HT-1080 IDH1 knockdown viability, ATP luminescence, 48 h; Potency, µM (highest dose often 46.1 µM), actives largely listed as cytotoxic; 2% of 360,000 active
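Using the IDH1-knockdown HT-1080 line run in the same batch and compound series as the NT line, viability after 48 h at 37 °C was determined by CellTiter-Glo luminescence and expressed as % activity.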
HT1080NT lethal: kills 2HG-producing HT-1080-NT fibrosarcoma cells; 1.6% of 360,000 active; HT-1080-NT fibrosarcoma viability, CellTiter-Glo ATP luminescence, 48 h; Potency, µM (top dose mostly 46.1 µM), actives largely listed as cytotoxic; AID 686970;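 also: NT is the 2HG producing partner of a matched IDH1 knockdown line; nearly all actives have a fitted effect of over 55% in size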
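A 48-hour cytotoxicity screen used HT-1080-NT cells plated 2 hours before compound delivery. ATP-based CellTiter-Glo luminescence measured viability, normalized to DMSO and no-cell controls.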
KB-3-1 tox: kills parental KB-3-1 adenocarcinoma cells; KB-3-1 viability, CellTiter-Glo ATP luminescence, 72 h; Potency, µM (top dose mostly 46.1 µM), actives largely listed as cytotoxic; 1.4% of 400,000 active; also: nearly all actives have a fitted effect of over 60% in size
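Cytotoxicity measured as CellTiter-Glo luminescence after 72 h at 37 C. Compound titrations were pinned onto drug-naive KB-3-1 parental adenocarcinoma cells grown in DMEM with 10% FBS, and normalized data fitted to concentration-response curves.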
SW480 rerep: induces DNA re-replication in SW480 colon adenocarcinoma cells | SW480 DNA re-replication, Hoechst DNA content imaging, 48 h | Potency, µM (top dose mostly 46.1 µM), hits mostly activators | 1.8% of 340,000 active | AID 624297; also: nearly all actives have a fitted effect of over 55% in size
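Image-based read-out: total Hoechst fluorescence of nuclei (405 nm excitation, 500-530 nm emission), with hits raising the fraction of high-intensity nuclei. SW480 colon cells incubated 48 hr with compounds at 37 C.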
KB-V1 MDR tox: KB-V1 MDR subline cytotoxicity; KB-V1 MDR cells viability, CellTiter-Glo, 72 h; Potency, µM (highest dose often 46.1 µM), hits mostly cytotoxic; 3.4% of 400,000 active; AID 1347076; also: nearly all actives have a fitted effect of over 60% in size
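Readout: CellTiter-Glo luminescence, 10 min after addition. Cells: KB-V1 MDR subline, 72 h at 37 degrees C with compound. Analysis: corrected, normalized data fitted to concentration-effect curves.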
MCF10A rerep: induces DNA re-replication in MCF 10a normal breast cells. MCF 10A DNA re-replication, Hoechst nuclear intensity, 48 h. 2.9% of 350,000 active. Potency, µM (highest dose often 46.1 µM), actives largely listed as activators; also: nearly all actives have a fitted effect of over 50% in size
Of the large screens only hits and unclear results are named; the others gave an inactive call; ! = repeats disagree. An excerpt weighted towards active compounds, which were near 7.9% of everything screened. Calls follow the shape of the dose curve; as a rule, active = well fitted curve in the direction sought with a large enough effect; inconclusive = small, poorly fitted or top-dose-only effect, or another doubt; inactive = no such curve, though single readings can be large; an effect the other way counts as inactive or inconclusive.

Cc1ccc(NC(=O)C(Nc2ccccc2)c2ccccc2)cc1 (stereo not given)	none
N#CC(c1ccc(N)cc1)C(CC(=O)c1ccccc1)c1ccccc1 (stereo not given)	none (no result: SW480 rerep, MCF10A rerep)
CN(Cc1c(C(=O)N/N=C/c2cccc(O)c2)nnn1-c1nonc1N)C1CCCCC1	KB-V1 MDR tox inconclusive
COc1cccc(NC(=O)CCC2CCN(C(=O)Cc3cccc(F)c3)CC2)c1	none (no result: KB-3-1 tox, KB-V1 MDR tox)
N=c1n(CCO)c2ccccc2n1CCOc1ccc(Cl)cc1Cl	HT1080 IDH1KD tx inconclusive, HT1080NT lethal 21µM, KB-3-1 tox inconclusive, MCF10A rerep inconclusive
CCCCc1ccc(C2C3=C(CC(C)(C)CC3=O)NC3=C2C(=O)c2ccccc23)cc1 (stereo not given)	KB-3-1 tox inconclusive, KB-V1 MDR tox 16µM
COc1cccc(-c2nnc(NC(=O)c3cccc(F)c3)o2)c1	KB-V1 MDR tox inconclusive, MCF10A rerep 23.1µM
CCN(CC)c1ccc(C2C(C(=O)OC(C)C)C(=O)CC(C)(O)C2C(=O)OC(C)C)cc1 (stereo not given)	KB-V1 MDR tox 18µM
CC(N)c1csc(Nc2nncc3ccccc23)n1 (stereo not given)	HT1080 IDH1KD tx 18.4µM, HT1080NT lethal inconclusive (no result: SW480 rerep, MCF10A rerep)
O=C(O)c1cccc(N2C(=O)c3cccc4c(Cl)ccc(c34)C2=O)c1	SW480 rerep inconclusive, MCF10A rerep 20.6µM
CCOC(=O)c1c(-c2ccccc2)csc1NC(=O)CSc1nncs1	KB-V1 MDR tox inconclusive
CN1CCN(c2ccc([N+](=O)[O-])cc2C(=O)c2ccccc2)CC1	KB-3-1 tox inconclusive, SW480 rerep inconclusive, KB-V1 MDR tox inconclusive
CCN=c1scc(-c2cccs2)n1/N=C/c1cc(OC)ccc1O	KB-3-1 tox 18.4µM, SW480 rerep inconclusive, KB-V1 MDR tox inconclusive, MCF10A rerep 5.8µM
Cc1ccc(S(=O)(=O)n2nc(C)c(S(=O)(=O)N3CCCCCC3)c2C)cc1C	KB-V1 MDR tox inconclusive (no result: HT1080 IDH1KD tx, HT1080NT lethal, SW480 rerep, MCF10A rerep)
Cc1cc(C)n(-c2nc(NC(C)(C)C)nc(NC(C)(C)C)n2)n1	none
O=C(Cc1ccc2c(c1)OCO2)NN=Cc1ccc([N+](=O)[O-])o1	SW480 rerep 18µM, KB-V1 MDR tox 23µM, MCF10A rerep inconclusive
COc1cc(Cl)c(C)cc1NC(=O)CSCC#N	HT1080NT lethal 10µM
COc1cccc(-c2nnc(NC(=O)c3ccccc3Br)o2)c1	HT1080 IDH1KD tx inconclusive, HT1080NT lethal inconclusive, KB-3-1 tox inconclusive, SW480 rerep inconclusive
CCc1ccc(NCc2cc3c(C)nn(-c4ccccc4)c3[nH]c2=O)cc1	HT1080NT lethal inconclusive, SW480 rerep inconclusive, KB-V1 MDR tox 18µM, MCF10A rerep inconclusive
Cc1ccc(CN(C)C(=O)c2ccccc2Oc2ccccc2)o1	SW480 rerep inconclusive, KB-V1 MDR tox 21µM
N#Cc1c(-c2ccccc2)cc(C2CC2)nc1SCC(=O)c1cccs1	SW480 rerep 9.2µM, KB-V1 MDR tox inconclusive
COC(=O)C1=C(C)N(c2ccc(C(=O)OC)cc2)C(=O)C1	none
O=C(COc1ccc(S(=O)(=O)NC2CCCCC2)cc1)N1CCN(c2ccc(F)cc2)CC1	HT1080NT lethal inconclusive, KB-3-1 tox 16µM, KB-V1 MDR tox inconclusive
CCCCn1nc(C(=O)NCC(=O)Nc2c(C)cccc2C)c2ccccc2c1=O	KB-V1 MDR tox 1.6µM
NC(=O)[C@@H]1CCCN1Cc1nc(Cc2ccccc2F)no1	none
COC(=O)c1ccc(NC(=O)c2cccc(N3C(=O)C4C5C=CC(C6CC56)C4C3=O)c2)cc1 (stereo not given)	KB-3-1 tox inconclusive, KB-V1 MDR tox inconclusive, MCF10A rerep 16µM
COc1cc(NC(C)=O)c2ncccc2c1Br	none (no result: SW480 rerep, MCF10A rerep)
COc1ccc(/C=N/NC(=O)CN(Cc2ccccc2)S(=O)(=O)c2ccc3c(c2)OCCO3)cc1	none
CCN(CC)S(=O)(=O)c1cc(C(=O)O)c(Cl)cc1Cl	none
COc1ccc(CCc2cc(OC)c(OC)c(OC)c2)cc1	HT1080 IDH1KD tx inconclusive, HT1080NT lethal 1.64µM, KB-3-1 tox 0.517µM, SW480 rerep inconclusive, KB-V1 MDR tox 2.59µM, MCF10A rerep 1.84µM
CC(C)c1ccc(C(=O)NCCCN2CCOCC2)cc1	none
CCn1c2ccccc2c2cc(NC(=O)CN(C)CC(=O)Nc3ccc(N4CCOCC4)cc3)ccc21	HT1080 IDH1KD tx 26µM, KB-3-1 tox inconclusive, KB-V1 MDR tox inconclusive
C/C(=N\NC(=O)c1c(Cl)c(C)nn1C)c1cccc(NC(=O)COc2ccc(Cl)cc2)c1	KB-V1 MDR tox inconclusive, MCF10A rerep inconclusive
COc1ccc(C(C(=O)NC(C)(C)C)N(C(=O)CCC(=O)Nc2cc(C)on2)c2cc(C)cc(C)c2)cc1 (stereo not given)	KB-V1 MDR tox 15µM
O=C(NC(NC(=S)Nc1c(Cl)cccc1Cl)C(Cl)(Cl)Cl)c1cccc([N+](=O)[O-])c1 (stereo not given)	HT1080 IDH1KD tx inconclusive, HT1080NT lethal inconclusive, KB-3-1 tox inconclusive, SW480 rerep inconclusive, KB-V1 MDR tox inconclusive, MCF10A rerep 6.5µM
CC(C)(C)c1ccc(/C=N/NC(=S)NC2CCCCC2)cc1	HT1080 IDH1KD tx inconclusive, KB-3-1 tox inconclusive, SW480 rerep inconclusive, KB-V1 MDR tox inconclusive, MCF10A rerep 16µM
CCCOc1cccc(OCCSc2nc(C)cc(=O)[nH]2)c1	KB-V1 MDR tox inconclusive
Cc1cccc(CN2CCN(C(c3ccccc3)c3ccc(Cl)cc3)CC2)c1 (stereo not given)	HT1080 IDH1KD tx inconclusive, HT1080NT lethal inconclusive, KB-V1 MDR tox inconclusive, MCF10A rerep 23.1µM
CN1C(=O)N(CC(=O)N2CCN(S(=O)(=O)c3ccc(Cl)s3)CC2)C(=O)C12CCCCC2	KB-V1 MDR tox 14.6µM
O=S(=O)(c1cnccc1N1CCN(/N=C/c2ccc(Cl)cc2)CC1)N1CCCCC1	none
COCCN(C(=O)CCc1nnc(Cc2c[nH]c3ccccc23)o1)C(C)C	none
CCC1CCCCN1C(=O)c1cc(COc2ccc3ncccc3c2)on1 (stereo not given)	HT1080 IDH1KD tx inconclusive, KB-3-1 tox 4.1µM, KB-V1 MDR tox 1.6µM
O=C(c1ccco1)N1CCN(Cc2nnnn2CCc2ccccc2)CC1	none
CC(C)C[C@@H](COCc1cccc(C(F)(F)F)c1)N1CCN(C(=O)c2ccc(C(F)(F)F)cc2)CCC1=O	HT1080 IDH1KD tx inconclusive, HT1080NT lethal inconclusive, KB-3-1 tox inconclusive, KB-V1 MDR tox 18µM (no result: SW480 rerep, MCF10A rerep)
CCCNC(=O)CSc1nc(-c2cccs2)cc(C(F)(F)F)n1	KB-V1 MDR tox inconclusive
COC(=O)c1c(S(N)(=O)=O)c2ccccc2n1C	none
Clc1ccc2nc(SCc3nnc(-c4ccccc4)o3)[nH]c2c1	KB-V1 MDR tox 16.4µM
O=C(CSc1nnc(Cc2cccs2)n1C1CCCCC1)N1CCCc2ccccc21	HT1080 IDH1KD tx inconclusive, KB-3-1 tox inconclusive, SW480 rerep inconclusive, KB-V1 MDR tox 20.6µM, MCF10A rerep inconclusive
